Compound activity (PubChem BioAssay)
Only some compounds are listed: those with a hit (about 14% of all), similar ones and a draw of the others.
CRE-bla Fsk = modulators of forskolin-stimulated CRE signaling in CHO cells. CHO CRE-bla reporter (cAMP response element driving beta-lactamase), forskolin EC10, beta-lactamase ratio. Potency, µM (titrated, usually from 38.2 µM), for the others: top-dose activity change, negative = inhibition, most hits filed as activators. actives 2.5% (n = 71,000); active means well fitted activation curve with a large enough effect in the signal ratio, with a control signal flat, not every such curve was filed as active; inconclusive means small, poorly fitted or top-dose-only effect, or effect the other way, or a change in a side signal; the % refers to the signal ratio; further: potency means the concentration at half of the fitted maximal effect; % of control where 0% means no effect
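Beta-lactamase reporter under a cAMP responsive element in CHO cells; compounds tested in titration series against EC10 NKH 477, 3 h at 37 °C. Read-out: CCF4 FRET ratio 460nm/530nm (excitation 405nm) giving %Activity, fitted to AC50.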
AID923 = qHTS Assay for Allosteric/Competitive Inhibitors of Caspase-1: Spectroscopic Profiling in AFC Spectral Region; compound fluorescence, AFC spectral region (405/520 nm); Potency, µM (highest dose often 57.5 µM), for the others: at the top dose fluorescence increase, actives largely listed as activators; actives 1.1% (n = 75,000); further: potency means the concentration at half of the fitted maximal effect; 0% is about no effect
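Compound autofluorescence profiled at 405 nm ex/520 nm em during kinetic caspase 1 run (50 nM enzyme, 5 uM Ac-WEHD-AFC, HEPES pH 7.5, 10 mM DTT). Titration up to 57 uM; baseline from regression intercept, normalized to AFC standard curve.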
HSD17B inhib = blocks hydroxysteroid 17-beta dehydrogenase activity. Q99714. recombinant HSD17B10, NADH fluorescence kinetic. Potency, µM (doses to about 57.1 µM), inactives show at the top dose activity change, negative = inhibition, actives largely listed as inhibitors. actives 7.6% (n = 75,000);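 further: the protocol describes HADH2 (HSD17B10) and not the HSD17B4 of the title; potency means the concentration at half of the fitted maximal effect; on the % scale 0 is the no-effect control and ±100 the full control effect; nearly all actives have a fitted effect of over 70% in size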
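20 nM HADH2, pH 9.0 Tris/Tween; cpd preinc 15 min RT; start w/ 1 mM NAD+ + 90 uM b-hydroxybutyryl-CoA; kinetic fluor ex360/em450 q30s x 4 min; delta last-first.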
4-MU autofl = compounds fluorescent in 4-MU spectral region; compound autofluorescence, 340/450 nm, 4-MU equivalents; stronger effect = higher value; max dye-equivalent concentration, M; actives 11% (n = 59,000); AID 589; in the data active means max dye-equivalent concentration above about 10 nM; inconclusive means mostly about 1.1 nM to 9.6 nM
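Intrinsic fluorescence at 340/450 nm (ex/em) was read after 15 min at room temperature in pH 8.0, 100 mM Tris. Each compound concentration expressed as 4-MU-equivalent concentration from a six-point 4-MU standard series on each plate.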
A350 fluor = compound fluoresces in the Alexa 350 spectral region. Compound autofluorescence, 340/450 nm, Alexa 350 dye-equivalents; stronger effect = higher value. max dye-equivalent concentration, M. actives 11% (n = 59,000). AID 590; in the data active means max dye-equivalent concentration above about 10 nM; inconclusive means mostly about 1.1 nM to 9.6 nM
HADH2 inh = blocks human hydroxyacyl-CoA dehydrogenase type II | Q99714 | recombinant HADH2, NADH fluorescence, beta-hydroxybutyryl-CoA | Potency, µM (doses to about 57.1 µM), inactives show at the top dose activity change, negative = inhibition, hits mostly inhibitors | actives 3.4% (n = 73,000); further: potency means the concentration at half of the fitted maximal effect; on the % scale 0 is the no-effect control and ±100 the full control effect; nearly all actives have a fitted effect of over 60% in size
Target sequence (Q99714 whole entry, looked up, one chain of several): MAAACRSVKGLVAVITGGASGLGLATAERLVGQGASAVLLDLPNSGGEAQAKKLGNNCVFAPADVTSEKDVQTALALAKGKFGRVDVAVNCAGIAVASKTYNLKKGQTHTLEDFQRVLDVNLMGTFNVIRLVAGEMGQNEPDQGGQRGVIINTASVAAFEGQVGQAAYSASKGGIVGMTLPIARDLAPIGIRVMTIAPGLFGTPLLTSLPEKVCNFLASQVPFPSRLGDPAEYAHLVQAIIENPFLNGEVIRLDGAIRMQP
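20 nM HADH2 + cpd, 15 min RT; add 1 mM NAD+/90 uM beta-hydroxybutyryl-CoA; kinetic fluorescence 360/450 nm, 4 min. Tris-HCl pH 9.0, 0.01% Tween-20.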
Starred values were filed as active, the others as inactive; i = inactive; ? = inconclusive; / = no result given; [ ] = dose if it differs, or a comment. Unless noted, the call rests on the fitted dose curve; in most records, active means well fitted curve in the direction sought with a large enough effect; inconclusive means small, poorly fitted or top-dose-only effect, or another doubt; inactive means no such curve, though single readings can be large; an effect the other way counts as inactive or inconclusive.

SMILES	CRE-bla Fsk	AID923	HSD17B inhib	4-MU autofl	A350 fluor	HADH2 inh
CN(C)c1ccc(-c2nccc(NCc3ccccc3)n2)cc1	?	0%	20µM*	?	?	-9%
Cc1ccc(CNC(=O)c2cn(C3CCCC3)c(=O)c3c2c2ccccc2n3C)o1	?	4%	25µM*	5.4e-08M*	4.7e-08M*	28%
CC(=O)CC(=O)Nc1ccccc1	-5%	0%	7%	/	/	6%
Cc1ccc2[nH]c(=O)c(CN(CCO)C(=O)NCc3ccccc3)cc2c1	1%	-1%	?	i	?	-2%
CCOC(=O)C(=O)C1(C(=O)OCC)Oc2cc(OC)cc(OC)c2C(=O)C1c1ccccc1 (configuration not stated)	/	1%	-6%	/	/	/
CN(C)C(=O)c1ccc(-c2nccc(NCc3ccccc3)n2)cc1	7%	3%	-3%	i	i	3%
Cc1cnc(CNc2cc(-c3ccc(N(C)C)cc3)ncn2)cn1	8%	2%	25µM*	?	?	-17%
Cc1sc2nc(SCc3nnc(-c4cccs4)o3)n(C3CCCC3)c(=O)c2c1C	?	-1%	3%	i	i	3%
CSc1nc(N2CCOCC2)c2ccccc2n1	10µM*	0%	7%	2.3e-08M*	2.7e-08M*	-7%
O=c1c2ccccc2cnn1-c1nc2ccccc2s1	?	3%	?	1.7e-07M*	2.1e-07M*	3%
CC1CC2C3CCC4=CC(=O)C=C[C@@]4(C)[C@]3(F)C(O)C[C@]2(C)[C@]1(O)C(=O)COP(=O)(O)O (some centres not stated)	/	-1%	-3%	/	/	/
CC1CCC(NC(=O)CN2C(=O)C3CCCN3c3ncc(Cl)cc32)CC1 (configuration not stated)	?	20%	?	1.1e-08M*	1.2e-08M*	-1%
c1ccc(C2=Nn3c(nnc3-c3ccncc3)SC2)cc1	?	1%	4%	i	?	14%
CCOC(=O)CCCCC(=O)c1[nH]c(=O)[nH]c1Cn1cnc2ccccc21	-5%	1%	-3%	i	i	8%
Cc1oc(-c2ccc(Cl)cc2)cc1-c1nn2c(-c3ccoc3C)nnc2s1	-8%	2%	13µM*	i	i	32µM*
c1ccc(-c2nc3ccccc3nc2N2CCOCC2)cc1	?	12%	?	2e-07M*	2.4e-07M*	-8%
COc1ccc2c(c1)-c1nc(NC(=O)c3cccs3)sc1CC2	/	1%	-25%	/	/	16µM*
Cc1cc(C)n(-c2nc3sc4c(c3c3nnc(SCC(N)=O)n23)CC(C)(C)OC4)n1	8%	3%	25µM*	8.6e-08M*	1.1e-07M*	?
CO[C@H]1COC(=O)C/C=C\[C@@H](C)COC(=O)[C@@H](OCc2ccccc2)/C=C\[C@@H]1C	/	-2%[11.5 µM]	1%[11.4 µM]	/	/	7%[11.4 µM]
COc1cc(C(c2sc3nc(C)nn3c2O)N2CCN(c3ccccc3)CC2)cc(OC)c1OC (configuration not stated)	2µM*	14%	-2%	/	/	?
c1ccc(COCc2ccccc2)cc1	-4%	0%	2%	/	/	4%
C[C@H]1C[C@]2(O[C@@H]2C)C(=O)O[C@@H]2CCN(C)C/C=C(/COC(=O)[C@]1(C)O)C2=O	/	-2%	-1%	/	/	/
c1ccc(Oc2nc(NCc3ccco3)nc(NCc3ccco3)n2)cc1	2%	-1%	-1%	i	i	-12%
CCCOCC(C)O (configuration not stated)	-13%	3%	1%	/	/	?
CNC1C(OC2C(O[C@@H]3C(O)C(O)[C@@H](N=C(N)N)C(O)C3N=C(N)N)OC(C)[C@@]2(O)CO)OC(CO)C(O)C1O (some centres not stated)	/	0%	4%	/	/	/
CC(=O)OC1CC[C@]2(C)C(CC(OC(C)=O)[C@]3(C)C2CC[C@@]2(C)C(c4ccoc4)OC(=O)C4O[C@]432)C1(C)C (some centres not stated)	/	-1%	-5%	/	/	/
CCOC(=O)c1c(N)n[nH]c1-c1ccc(OC)cc1	10%	0%	2%	i	i	-10%
